Reference: article PMC7862700, “An all-to-all approach to the identification of sequence-specific readers for epigenetic DNA modifications on cytosine”

Key:
Experiment in all cases: DAPPL (digital affinity profiling via proximity ligation, sequencing); 10 mM Tris-HCl pH 7.5, 50 mM NaCl, 1 mM DTT, 4% glycerol, room temperature, 30 min; GST-TFs on glutathione beads, 16-mer random dsDNA library, 0.1% formaldehyde crosslink after washing; high values mean tight binding
[1] = biological target: T1, FEV (Homo sapiens, UniProt Q99581 1-238); details: protein: recombinant; tags: N-terminal GST; dsDNA, one strand shown
T1 sequence: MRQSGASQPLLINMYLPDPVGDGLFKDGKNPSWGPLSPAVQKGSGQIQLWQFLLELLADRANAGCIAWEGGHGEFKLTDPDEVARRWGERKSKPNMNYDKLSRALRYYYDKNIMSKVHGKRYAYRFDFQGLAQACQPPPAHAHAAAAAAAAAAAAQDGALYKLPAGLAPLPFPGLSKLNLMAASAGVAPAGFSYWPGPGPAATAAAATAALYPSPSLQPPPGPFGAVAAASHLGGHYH
In short: (§1)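 Pools of DNA-barcoded human transcription factors, expressed in yeast as GST fusions on glutathione beads and combined with a tag-only sample, were incubated with 200 nmole of a 16-mer random double-stranded DNA library. Incubation took 30 min at room temperature in Tris/NaCl/DTT/glycerol buffer and was followed by washing, 0.1% formaldehyde crosslinking, proximity ligation (BsaI/T4 ligase, 1 h, 37 °C), PCR amplification and sequencing on an Illumina NextSeq500. Binding signal is the ratio of a hexamer's read frequency for a factor to its frequency for the tag-only sample.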

[2] = biological target: ETV5 (Homo sapiens, UniProt P41161 1-510); details: protein: recombinant; tags: N-terminal GST; dsDNA, one strand shown
In short: as §1

[3] = biological target: HSF1 (Homo sapiens, UniProt Q00613 1-529); details: protein: recombinant; tags: N-terminal GST; chain copies: 3; dsDNA, one strand shown
In short: as §1

[4] = biological target: T2, SPIC (Homo sapiens, UniProt Q8N5J4 1-248); details: protein: recombinant; tags: N-terminal GST; dsDNA, one strand shown
T2 sequence: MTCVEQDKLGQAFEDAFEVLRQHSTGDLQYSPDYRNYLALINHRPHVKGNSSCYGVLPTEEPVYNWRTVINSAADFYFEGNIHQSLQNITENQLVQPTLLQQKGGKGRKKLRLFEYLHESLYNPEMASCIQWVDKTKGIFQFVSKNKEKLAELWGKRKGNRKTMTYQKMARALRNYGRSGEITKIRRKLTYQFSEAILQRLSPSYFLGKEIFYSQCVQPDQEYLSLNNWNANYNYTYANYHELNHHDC
In short: as §1

[5] = biological target: ELF4 (Homo sapiens, UniProt Q99607 1-663); details: protein: recombinant; tags: N-terminal GST; dsDNA, one strand shown
In short: as §1

[6] = biological target: T3, ELK4 (Homo sapiens, UniProt P28324-2 1-405); details: protein: recombinant; tags: N-terminal GST; dsDNA, one strand shown
T3 sequence: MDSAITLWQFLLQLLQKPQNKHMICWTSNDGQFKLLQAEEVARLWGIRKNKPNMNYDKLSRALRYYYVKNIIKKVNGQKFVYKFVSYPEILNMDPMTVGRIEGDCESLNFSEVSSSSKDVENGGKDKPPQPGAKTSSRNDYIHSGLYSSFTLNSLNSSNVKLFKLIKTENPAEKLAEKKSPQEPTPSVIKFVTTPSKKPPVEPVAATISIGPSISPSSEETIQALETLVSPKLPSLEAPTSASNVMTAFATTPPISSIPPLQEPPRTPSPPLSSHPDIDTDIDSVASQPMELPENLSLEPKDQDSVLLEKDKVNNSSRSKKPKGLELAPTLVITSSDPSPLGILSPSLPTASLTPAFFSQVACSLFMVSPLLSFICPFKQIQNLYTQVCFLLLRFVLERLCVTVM
In short: as §1

[7] = biological target: T4, ETV2 (Homo sapiens, UniProt O00321 1-342); details: protein: recombinant; tags: N-terminal GST; dsDNA, one strand shown
T4 sequence: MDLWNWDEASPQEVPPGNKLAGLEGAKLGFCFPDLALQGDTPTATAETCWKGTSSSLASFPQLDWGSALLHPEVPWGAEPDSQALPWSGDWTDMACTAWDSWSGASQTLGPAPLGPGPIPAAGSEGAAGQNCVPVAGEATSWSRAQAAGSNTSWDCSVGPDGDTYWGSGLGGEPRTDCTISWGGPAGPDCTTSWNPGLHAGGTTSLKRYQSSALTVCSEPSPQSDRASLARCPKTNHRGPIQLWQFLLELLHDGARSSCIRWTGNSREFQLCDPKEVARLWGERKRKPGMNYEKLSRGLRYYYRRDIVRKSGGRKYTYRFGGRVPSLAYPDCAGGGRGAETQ
In short: as §1

[8] = biological target: T5, ELF3 (Homo sapiens, UniProt P78545 1-371); details: protein: recombinant; tags: N-terminal GST; dsDNA, one strand shown
T5 sequence: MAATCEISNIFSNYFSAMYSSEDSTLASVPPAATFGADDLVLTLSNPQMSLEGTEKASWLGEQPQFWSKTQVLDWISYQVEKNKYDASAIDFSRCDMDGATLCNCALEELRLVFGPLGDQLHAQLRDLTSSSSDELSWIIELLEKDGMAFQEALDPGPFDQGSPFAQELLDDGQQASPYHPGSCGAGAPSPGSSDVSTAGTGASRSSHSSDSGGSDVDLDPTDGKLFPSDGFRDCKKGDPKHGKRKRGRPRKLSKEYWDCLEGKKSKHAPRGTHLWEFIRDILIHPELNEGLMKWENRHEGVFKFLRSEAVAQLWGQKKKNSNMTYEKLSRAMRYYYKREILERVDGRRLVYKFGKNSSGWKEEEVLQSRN
In short: as §1

[9] = biological target: CRX (Homo sapiens, UniProt O43186 1-299); details: protein: recombinant; tags: N-terminal GST; dsDNA, one strand shown
In short: as §1

[10] = biological target: ETV1 (Homo sapiens, UniProt P50549 1-477); details: protein: recombinant; tags: N-terminal GST; dsDNA, one strand shown
In short: as §1

Chain of ETV1 (P50549 whole entry): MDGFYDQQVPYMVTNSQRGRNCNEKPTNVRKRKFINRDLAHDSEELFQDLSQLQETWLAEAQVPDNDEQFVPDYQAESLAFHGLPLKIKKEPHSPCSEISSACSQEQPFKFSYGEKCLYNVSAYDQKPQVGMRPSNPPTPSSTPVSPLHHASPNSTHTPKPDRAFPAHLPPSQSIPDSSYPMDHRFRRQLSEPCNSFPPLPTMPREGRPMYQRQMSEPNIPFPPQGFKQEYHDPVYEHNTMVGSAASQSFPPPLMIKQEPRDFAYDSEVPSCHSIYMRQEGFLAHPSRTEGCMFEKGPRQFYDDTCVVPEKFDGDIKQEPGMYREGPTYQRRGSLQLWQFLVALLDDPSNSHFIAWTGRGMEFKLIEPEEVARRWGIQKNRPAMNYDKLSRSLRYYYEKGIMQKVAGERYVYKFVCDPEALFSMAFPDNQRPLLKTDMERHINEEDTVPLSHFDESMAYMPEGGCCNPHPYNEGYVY
Chain of CRX (O43186 whole entry): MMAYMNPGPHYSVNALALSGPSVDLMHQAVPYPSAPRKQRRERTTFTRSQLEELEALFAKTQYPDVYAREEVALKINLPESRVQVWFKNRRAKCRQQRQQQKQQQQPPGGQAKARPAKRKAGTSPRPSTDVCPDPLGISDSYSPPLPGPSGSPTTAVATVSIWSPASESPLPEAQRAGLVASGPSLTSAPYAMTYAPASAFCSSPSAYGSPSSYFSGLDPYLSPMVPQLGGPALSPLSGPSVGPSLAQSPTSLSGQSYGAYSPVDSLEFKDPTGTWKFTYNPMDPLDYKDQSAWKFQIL
Chain of ELF4 (Q99607 whole entry): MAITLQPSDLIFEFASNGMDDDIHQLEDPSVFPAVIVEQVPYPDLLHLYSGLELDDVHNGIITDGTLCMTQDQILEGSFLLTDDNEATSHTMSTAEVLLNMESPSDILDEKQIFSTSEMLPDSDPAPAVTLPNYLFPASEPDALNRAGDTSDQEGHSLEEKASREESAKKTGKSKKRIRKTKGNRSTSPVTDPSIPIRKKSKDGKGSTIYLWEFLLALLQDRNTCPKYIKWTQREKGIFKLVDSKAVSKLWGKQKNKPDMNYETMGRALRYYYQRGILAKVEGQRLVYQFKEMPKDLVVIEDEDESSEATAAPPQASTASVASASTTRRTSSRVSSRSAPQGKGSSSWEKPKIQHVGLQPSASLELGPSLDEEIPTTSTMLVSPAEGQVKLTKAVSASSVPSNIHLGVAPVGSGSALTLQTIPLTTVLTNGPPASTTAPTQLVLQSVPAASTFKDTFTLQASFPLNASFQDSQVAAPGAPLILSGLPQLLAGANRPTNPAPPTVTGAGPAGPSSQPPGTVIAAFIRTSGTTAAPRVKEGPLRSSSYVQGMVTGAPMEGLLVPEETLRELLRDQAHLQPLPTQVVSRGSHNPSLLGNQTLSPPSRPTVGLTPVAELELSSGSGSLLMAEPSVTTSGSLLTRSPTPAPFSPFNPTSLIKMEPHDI
Chain of HSF1 (Q00613 whole entry): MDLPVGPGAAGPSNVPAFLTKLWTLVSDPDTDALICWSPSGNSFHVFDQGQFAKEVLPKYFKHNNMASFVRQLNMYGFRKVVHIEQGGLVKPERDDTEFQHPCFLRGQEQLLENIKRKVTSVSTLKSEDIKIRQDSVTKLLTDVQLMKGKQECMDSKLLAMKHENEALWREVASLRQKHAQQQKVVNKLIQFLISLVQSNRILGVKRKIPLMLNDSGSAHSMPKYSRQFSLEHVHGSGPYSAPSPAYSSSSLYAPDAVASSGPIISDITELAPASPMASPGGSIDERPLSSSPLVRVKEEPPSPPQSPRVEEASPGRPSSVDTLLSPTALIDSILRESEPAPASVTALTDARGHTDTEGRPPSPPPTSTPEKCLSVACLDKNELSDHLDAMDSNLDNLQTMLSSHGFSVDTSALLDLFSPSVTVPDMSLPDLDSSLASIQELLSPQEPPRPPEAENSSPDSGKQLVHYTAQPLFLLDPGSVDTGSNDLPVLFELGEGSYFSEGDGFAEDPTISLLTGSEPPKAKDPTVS
Chain of ETV5 (P41161 whole entry): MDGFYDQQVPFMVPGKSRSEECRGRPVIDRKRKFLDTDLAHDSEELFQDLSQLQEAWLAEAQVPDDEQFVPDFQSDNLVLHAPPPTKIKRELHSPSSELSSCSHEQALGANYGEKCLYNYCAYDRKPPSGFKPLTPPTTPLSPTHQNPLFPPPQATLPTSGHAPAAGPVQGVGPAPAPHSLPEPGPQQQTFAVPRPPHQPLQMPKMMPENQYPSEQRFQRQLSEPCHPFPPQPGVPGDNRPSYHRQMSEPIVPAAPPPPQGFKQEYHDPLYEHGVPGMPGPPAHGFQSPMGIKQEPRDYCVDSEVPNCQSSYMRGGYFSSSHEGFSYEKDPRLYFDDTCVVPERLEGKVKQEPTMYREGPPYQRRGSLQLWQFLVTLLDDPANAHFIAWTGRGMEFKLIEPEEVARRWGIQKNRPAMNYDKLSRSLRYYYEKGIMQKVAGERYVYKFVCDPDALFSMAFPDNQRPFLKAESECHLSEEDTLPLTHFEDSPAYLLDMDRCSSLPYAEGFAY

TTCCCA
binding signal [1]: 1.16 fold enrichment (6-mer frequency, TF over GST control)
binding signal [2]: 1.29 fold enrichment (6-mer frequency, TF over GST control)
binding signal [3]: 1.08 fold enrichment (6-mer frequency, TF over GST control)
binding signal [4]: 1.23 fold enrichment (6-mer frequency, TF over GST control)
binding signal [5]: 1.26 fold enrichment (6-mer frequency, TF over GST control)
binding signal [6]: 1.08 fold enrichment (6-mer frequency, TF over GST control)
binding signal [7]: 1.13 fold enrichment (6-mer frequency, TF over GST control)
binding signal [8]: 1.27 fold enrichment (6-mer frequency, TF over GST control)
binding signal [9]: 1.16 fold enrichment (6-mer frequency, TF over GST control)
binding signal [10]: 1.2 fold enrichment (6-mer frequency, TF over GST control)
